Source: PubChem BioAssay AID493168 (National Center for Advancing Translational Sciences (NCATS), 2011)
Records with an inconclusive call do not appear. Entries that show only a call come without a potency. Active and inactive are the calls of the source. The call rests on the fitted dose curve; in most records, active means well fitted inhibition curve with a large enough effect; inconclusive means small, poorly fitted or top-dose-only effect, or effect the other way; inactive means flat fitted curve, though single readings scatter.

Target: Ubiquitin carboxyl-terminal hydrolase 2 (Homo sapiens) (UniProt O75604)
Sequence (O75604 whole entry, looked up): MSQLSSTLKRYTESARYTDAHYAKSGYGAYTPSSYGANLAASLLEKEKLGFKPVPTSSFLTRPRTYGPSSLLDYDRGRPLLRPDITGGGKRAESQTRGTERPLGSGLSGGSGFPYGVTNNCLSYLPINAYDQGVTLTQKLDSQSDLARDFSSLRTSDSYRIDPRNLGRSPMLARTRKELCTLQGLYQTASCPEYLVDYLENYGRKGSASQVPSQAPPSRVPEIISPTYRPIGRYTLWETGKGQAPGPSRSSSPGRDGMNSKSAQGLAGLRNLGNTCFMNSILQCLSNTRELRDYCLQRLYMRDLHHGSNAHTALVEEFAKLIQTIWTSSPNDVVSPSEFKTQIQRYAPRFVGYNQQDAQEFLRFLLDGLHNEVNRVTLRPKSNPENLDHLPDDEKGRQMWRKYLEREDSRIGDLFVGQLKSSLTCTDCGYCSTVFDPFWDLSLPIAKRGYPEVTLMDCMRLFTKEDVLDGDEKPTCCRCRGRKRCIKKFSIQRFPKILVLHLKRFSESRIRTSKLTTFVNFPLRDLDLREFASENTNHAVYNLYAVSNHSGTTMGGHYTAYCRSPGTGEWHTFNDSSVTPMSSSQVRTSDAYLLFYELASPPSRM
Experiment: Confirmation Assay for Inhibitors of Ubiquitin-specific Protease USP2a Using CHOP2 as the Reporter; further: nearly all actives have a fitted effect of over 55% in size
Procedure, shortened: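 Ub-CHOP2 cleavage coupled to reporter activation was read by fluorescence after 60 min at RT, with 25 nM final Ub-CHOP2 and substrate. Enzyme (10 nM final USP2 core) first sat 30 min with compound; data were normalized to NEM and fitted to concentration-response curves.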
Potency means the concentration at half of the fitted maximal effect.

| Structure (SMILES) | Potency |
| --- | --- |
| C[C@H](CO)N1C[C@H](C)[C@@H](CN(C)S(=O)(=O)c2cccs2)Oc2c(NC(=O)Nc3ccc4c(c3)OCO4)cccc2C1=O | inactive |
| CC(C)(C)C1C=C(Sc2ccccc2)C(=O)O1 (configuration not stated) | inactive |
| Clc1ccccc1-c1nnc2sc(-c3cccs3)nn12 | inactive |
| O=C(c1ccccc1)N1CCN(C2C3CC4CC(C3)CC2C4)CC1 (configuration not stated) | inactive |
| CCCCCCCCCC[N+](C)(C)CC/C=C1/c2ccccc2Sc2ccc(Cl)cc21 | 13.1 µM (active) |
| C=CCOc1cccc(C2C(C(=O)c3ccco3)=C(O)C(=O)N2CCN(CC)CC)c1 (configuration not stated) | inactive |
| O=C(C[n+]1ccc(-c2cc(C(=O)Nc3cccc(C(F)(F)F)c3)c3ccccc3n2)cc1)c1cccc([N+](=O)[O-])c1 | inactive |
| CCn1c(COc2ccc(C)cc2)nnc1SCC(=O)Nc1ccc2c(c1)OCCO2 | inactive |
| Cc1ccc2[nH]c3c(c2c1)CN(C(=O)CN1CCSCC1)CC3 | inactive |
| CCOc1ccccc1C(=O)NC1CC2CCCC(C1)N2C1CC1 (configuration not stated) | inactive |
| CCCC(=O)Nc1ccc(N2CCN(C(=O)c3cc4ccccc4o3)CC2)cc1 | inactive |
| Cc1ccc2[nH]c(C)c(CCNC(=O)c3cc4cc([N+](=O)[O-])ccc4oc3=O)c2c1 | inactive |
| CCOc1ccc(C(=O)c2ccc(OCC)c(N)c2)cc1N | inactive |
| O=C(CSc1nnnn1-c1ccc(F)cc1)c1ccc(O)c(O)c1 | inactive |
| CCC1SC2=NC(C)=C(C(=O)OCCOC)C(c3ccc(C(=O)OC)cc3)N2C1=O (configuration not stated) | inactive |
| COc1ccc(/C=N\NC(=O)c2cc(O)c(O)c(O)c2)cc1COc1ccc(C(=O)OCC(C)C)cc1 | 14.7 µM (active) |

| Structure (SMILES) | Potency |
| --- | --- |
| Cc1ccc(-c2cc(-c3ccc(C)cc3)[n+](-c3ccc(C(=O)[O-])cc3)c(-c3ccc(C)cc3)c2)cc1 | inactive |
| CC1(C)CC(=O)C2=C(C1)N(Cc1ccco1)C(=O)NC2(C(F)(F)F)C(F)(F)F | inactive |
| COc1ccc(NC(=O)CSc2ncccc2C(=O)OC(C)C)cc1OC | inactive |
| O=C1/C(=C/C=C/c2ccco2)SC(=S)N1NS(=O)(=O)c1ccccc1 | 8.26 µM (active) |
| COc1ccc(CC(=O)c2ccccc2C(=O)O)cc1 | inactive |
| O=C(Oc1ccccc1C(=O)Nc1ccccc1)c1ccccc1Br | inactive |
| C=C(C)COc1ccc(-c2[nH]ncc2Oc2ccccc2OCC)c(O)c1 | inactive |
| CC(C)(C)NC(=O)CSc1nc(O)cc(=O)n1-c1ccccc1F | inactive |
| Cc1ccccc1[C@@H]1C(C#N)=C(N)S[C@H]1C(=O)c1ccccc1 | inactive |
| CCOc1ccccc1C(=O)Nc1nnc(C(C)C)s1 | inactive |
| COc1cc(C(=O)OC2CCCCC2=O)cc(OC)c1C (configuration not stated) | 11.7 µM (active) |
| NS(=O)(=O)c1cc(C(=O)NC2CCSc3ccccc32)ccc1Cl (configuration not stated) | 13.1 µM (active) |
| CCCCCc1ccc(OCCOCCn2c[n+](C)c3ccccc32)c(CCCCC)c1 | inactive |
| COc1cccc(C(=O)NCc2ccc3[nH]c(C)cc3c2)c1 | inactive |
| COCc1cc(C)nc(OCC(=O)N/N=C\c2cc(C)n(-c3cccc(C(F)(F)F)c3)c2C)c1C#N | inactive |
| Cc1cccc(Nc2nc(NCc3ccco3)c3ccccc3n2)c1 | inactive |
